Inconclusive results are not listed. The source made the active and inactive calls. Unless noted, calls follow the shape of the dose curve; as a rule, active = well fitted curve in the direction sought with a large enough effect in the repeat runs; inconclusive = weak or mixed curves; inactive = no such curve, though single readings can be large; an effect the other way counts as inactive or inconclusive.
Columns and labels:
[1] = qHTS assay to identify small molecule antagonists of the estrogen receptor beta (ER-beta) signaling pathway - cell viability counter screen (AID 1259382);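 also: HEK293T cells carrying ER-beta-UAS-bla reporter stimulated with estradiol; series mostly up to about 92 µM; nearly all actives have a fitted effect of over 55% in size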
Method in brief: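 ER-beta-UAS-bla HEK293T cells in 2% charcoal-stripped FBS medium, treated with compound plus 1 nM 17-beta-estradiol for 16 h at 37C. Viability read by CellTiter-Glo luminescence after 30 min at room temperature in the same wells.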

[2] = target: Estrogen receptor (Homo sapiens) (UniProt P03372); assay: qHTS assay to identify small molecule agonists of the estrogen receptor alpha (ER-alpha) signaling pathway in the presence of an antagonist (AID 1259383; calls by dose curve; also: nearly all actives have a fitted effect of over 15% in size; also: potency is read from the fitted curve at half-maximal effect; as to activation: top concentration of the series differs between compounds)
Sequence of Estrogen receptor (Homo sapiens) (P03372 whole entry, looked up): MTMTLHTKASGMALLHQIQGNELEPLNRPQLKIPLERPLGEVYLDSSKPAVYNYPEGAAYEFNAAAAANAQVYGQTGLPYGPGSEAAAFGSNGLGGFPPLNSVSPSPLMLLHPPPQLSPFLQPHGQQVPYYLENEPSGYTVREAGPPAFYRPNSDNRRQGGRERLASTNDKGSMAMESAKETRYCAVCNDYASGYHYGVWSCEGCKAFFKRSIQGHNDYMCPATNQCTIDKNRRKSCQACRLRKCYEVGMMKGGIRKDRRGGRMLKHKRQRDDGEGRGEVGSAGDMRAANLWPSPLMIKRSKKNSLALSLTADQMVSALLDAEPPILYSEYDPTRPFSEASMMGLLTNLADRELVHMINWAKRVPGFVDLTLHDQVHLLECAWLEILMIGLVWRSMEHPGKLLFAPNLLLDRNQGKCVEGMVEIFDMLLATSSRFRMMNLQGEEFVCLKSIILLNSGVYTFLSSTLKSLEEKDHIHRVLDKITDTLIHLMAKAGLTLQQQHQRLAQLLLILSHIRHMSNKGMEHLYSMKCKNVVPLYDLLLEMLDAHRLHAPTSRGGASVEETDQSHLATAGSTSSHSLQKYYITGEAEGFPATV
Method in brief: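 VM7Luc4E2 cells express endogenous full-length ER-alpha with an ERE-luciferase reporter and were hormone-deprived for 5 days. Compounds at 15 concentrations were added with 10.0nM ICI-182,780 for 22hr at 37C. Luminescence was read with ONE-Glo.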

[3] = qHTS assay to identify small molecule agonists or antagonists of the thyroid stimulating hormone receptor (TSHR) signaling pathway - wild type cell line counter screen (AID 1259384; calls by dose curve)
Method in brief: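 Wild-type Hek293 cells, 800/well, 18 h at 37C, then compound with Ro20-1724 for 30 min RT. cAMP by HTRF (cAMP-d2/anti-cAMP cryptate), 1 h RT, fluorescence read. 15 concentrations, triplicates.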

[4] = target: Thyrotropin receptor (Homo sapiens) (UniProt P16473); assay: qHTS assay to identify small molecule antagonists of the thyroid stimulating hormone receptor (TSHR) signaling pathway (AID 1259385; calls by dose curve; also: nearly all actives have a fitted effect of over 20% in size)
Sequence of Thyrotropin receptor (Homo sapiens) (P16473 whole entry, looked up): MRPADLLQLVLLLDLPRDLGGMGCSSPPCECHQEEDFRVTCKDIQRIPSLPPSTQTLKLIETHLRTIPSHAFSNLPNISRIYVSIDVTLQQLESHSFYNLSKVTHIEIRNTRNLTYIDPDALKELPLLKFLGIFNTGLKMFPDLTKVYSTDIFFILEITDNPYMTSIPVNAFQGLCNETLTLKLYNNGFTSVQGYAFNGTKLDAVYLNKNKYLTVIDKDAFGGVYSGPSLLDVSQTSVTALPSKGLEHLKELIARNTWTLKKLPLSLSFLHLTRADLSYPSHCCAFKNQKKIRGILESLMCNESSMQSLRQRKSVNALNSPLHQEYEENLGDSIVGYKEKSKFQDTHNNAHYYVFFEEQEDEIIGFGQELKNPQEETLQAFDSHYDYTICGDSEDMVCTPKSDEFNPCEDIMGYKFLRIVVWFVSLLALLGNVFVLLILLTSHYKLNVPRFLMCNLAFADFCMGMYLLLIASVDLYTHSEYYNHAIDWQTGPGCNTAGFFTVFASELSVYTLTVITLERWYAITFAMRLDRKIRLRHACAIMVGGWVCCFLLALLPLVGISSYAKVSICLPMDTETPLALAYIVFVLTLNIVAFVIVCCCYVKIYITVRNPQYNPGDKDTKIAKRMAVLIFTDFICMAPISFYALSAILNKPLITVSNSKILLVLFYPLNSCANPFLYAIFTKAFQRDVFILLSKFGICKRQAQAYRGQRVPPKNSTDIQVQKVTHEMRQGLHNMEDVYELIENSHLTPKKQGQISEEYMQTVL
Method in brief: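 TSHR-HEK293 cells (800/well) plated 18 h, then compounds with Ro20-1724 and TSH at 1.5 ng/mL final, 30 min at room temperature. cAMP quantified by HTRF (cAMP-d2/anti-cAMP-cryptate, 1 h); 15 concentrations in triplicate.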

[5] = qHTS assay to identify small molecule agonists of the estrogen receptor alpha (ER-alpha) signaling pathway in the presence of an antagonist - cell viability counter screen (AID 1259386);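 also: series mostly up to about 92 µM; cells exposed to compounds for 22 h at 37 °C before the viability read; nearly all actives have a fitted effect of over 30% in size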
Method in brief: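 Cell viability in VM7Luc4E2 cells (endogenous full-length ER-alpha) measured by CellTiter-Fluor fluorescence in the same wells as the luciferase screen. Cells pre-cultured 5 days in charcoal-stripped serum, then treated 22 h with compounds at 15 concentrations plus 10.0nM ICI-182,780.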

[6] = target: Progesterone receptor (Homo sapiens) (UniProt P06401); assay: qHTS assay to identify small molecule agonists of the progesterone receptor (PR) signaling pathway (AID 1346784; calls by dose curve; also: nearly all actives have a fitted effect of over 30% in size)
Sequence of Progesterone receptor (Homo sapiens) (P06401 whole entry, looked up): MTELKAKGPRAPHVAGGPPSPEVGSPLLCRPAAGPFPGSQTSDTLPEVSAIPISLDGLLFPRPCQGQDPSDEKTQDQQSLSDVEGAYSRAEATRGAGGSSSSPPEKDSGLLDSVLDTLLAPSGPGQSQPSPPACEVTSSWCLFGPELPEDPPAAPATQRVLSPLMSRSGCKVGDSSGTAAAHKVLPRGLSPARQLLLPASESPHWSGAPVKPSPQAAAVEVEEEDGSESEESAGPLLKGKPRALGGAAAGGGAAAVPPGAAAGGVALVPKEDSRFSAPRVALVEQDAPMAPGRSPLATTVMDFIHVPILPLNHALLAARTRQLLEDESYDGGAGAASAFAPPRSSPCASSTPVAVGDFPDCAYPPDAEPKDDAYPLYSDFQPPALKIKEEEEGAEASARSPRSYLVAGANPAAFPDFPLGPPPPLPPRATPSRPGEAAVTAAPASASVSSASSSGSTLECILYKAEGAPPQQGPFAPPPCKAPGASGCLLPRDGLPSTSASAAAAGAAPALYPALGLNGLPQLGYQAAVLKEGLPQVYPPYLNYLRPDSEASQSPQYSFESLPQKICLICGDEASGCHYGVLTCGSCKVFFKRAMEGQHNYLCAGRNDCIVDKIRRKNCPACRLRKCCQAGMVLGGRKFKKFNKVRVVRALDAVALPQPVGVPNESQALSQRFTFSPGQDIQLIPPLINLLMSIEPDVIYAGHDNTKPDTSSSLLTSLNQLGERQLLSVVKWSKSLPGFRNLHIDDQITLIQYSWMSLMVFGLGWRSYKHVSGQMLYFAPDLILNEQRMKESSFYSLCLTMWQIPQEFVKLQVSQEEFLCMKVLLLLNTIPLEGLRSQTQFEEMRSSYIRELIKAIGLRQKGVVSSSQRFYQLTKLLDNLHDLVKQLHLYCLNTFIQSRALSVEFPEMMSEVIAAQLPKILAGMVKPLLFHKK
Method in brief: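 PR-UAS-bla HEK 293T cells (beta-lactamase reporter under UAS) in 2% charcoal-stripped FBS, dosed with 23 nL compound after 6 hr, incubated 16hr at 37C. LiveBLAzer B/G FRET substrate added, fluorescence read after 2 hours.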

[7] = target: Progesterone receptor (Homo sapiens) (UniProt P06401); assay: qHTS assay to identify small molecule antagonists of the progesterone receptor (PR) signaling pathway (AID 1346795; active = well fitted inhibition curve with a large enough effect in the signal ratio in the repeat runs, not every such curve was filed as active; the % refers to the signal ratio; also: potency is read from the fitted curve at half-maximal effect)
Method in brief: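 PR-UAS-bla HEK293T cells with beta-lactamase reporter under UAS control, in 2% charcoal-stripped FBS, treated with compounds plus 1 nM promegestone (R5020, final) for 16 hr at 37C. Read-out: FRET beta-lactamase substrate fluorescence after 2 hr at room temperature.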

[8] = qHTS assay to identify small molecule antagonists of the TGF-beta/Smad signaling pathway - cell viability counter screen (AID 1346824); also: nearly all actives have a fitted effect of over 50% in size
Method in brief: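 SBE-bla HEK 293T cells, incubated overnight, then compound plus 0.25 ng/mL TGF-beta1 (stock added) for 5 hr at 37 C. Viability was read in the same wells by CellTiter-Glo luminescence after 30 min at room temperature.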

[9] = qHTS assay to identify small molecule agonists of the TGF-beta/Smad signaling pathway (AID 1346859; active = well fitted activation curve with a large enough effect in the signal ratio in the repeat runs, not every such curve was filed as active; the % refers to the signal ratio; also: series mostly up to about 77 µM)
Method in brief: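 SBE-bla HEK293T cells plated overnight, then compound exposure for 5 h at 37 C. Beta-lactamase reporter read with LiveBLAzer B/G FRET substrate after 2 h at room temperature, fluorescence at 405 nm excitation, 460/530 nm emission.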

[10] = target: Thyrotropin-releasing hormone receptor (Homo sapiens) (UniProt P34981); assay: qHTS assay to identify small molecule antagonists of the thyrotropin-releasing hormone receptor (TRHR) signaling pathway (AID 1346877; active = well fitted inhibition curve with a large enough effect in the repeat runs, not every such curve was filed as active; also: series mostly up to about 51 µM)
Sequence of Thyrotropin-releasing hormone receptor (Homo sapiens) (P34981 whole entry, looked up): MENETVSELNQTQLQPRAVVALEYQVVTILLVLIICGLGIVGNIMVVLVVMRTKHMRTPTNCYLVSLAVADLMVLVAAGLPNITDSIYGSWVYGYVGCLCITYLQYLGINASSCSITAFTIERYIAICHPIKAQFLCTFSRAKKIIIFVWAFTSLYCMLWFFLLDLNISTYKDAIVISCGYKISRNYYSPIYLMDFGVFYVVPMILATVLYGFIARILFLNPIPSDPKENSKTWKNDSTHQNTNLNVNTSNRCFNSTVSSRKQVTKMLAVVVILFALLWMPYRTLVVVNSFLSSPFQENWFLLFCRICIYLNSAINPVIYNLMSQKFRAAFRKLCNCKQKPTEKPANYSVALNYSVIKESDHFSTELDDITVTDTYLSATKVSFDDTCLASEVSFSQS
Method in brief: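 TRHR-expressing HEK293 cells loaded with calcium dye for 2 h at 37 C; compounds pre-incubated 5 min at room temperature before TRH challenge at 1 nM final. Intracellular calcium fluorescence read kinetically for 3 min; 15 concentrations in triplicate.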

[11] = target: Thyrotropin-releasing hormone receptor (Homo sapiens) (UniProt P34981); assay: qHTS assay to identify small molecule agonists of the thyrotropin-releasing hormone receptor (TRHR) signaling pathway (AID 1346891; calls by dose curve; also: series mostly up to about 58 µM)
Method in brief: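 HEK293 cells expressing TRHR plated 18 h at 37 C/5% CO2, calcium dye-loaded 2 h at 37 C, then compound added (agonist mode); kinetic calcium fluorescence read 3 min at 1 s intervals; 15 concentrations in triplicate.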

[12] = Human pregnane X receptor (PXR) small molecule agonists, qHTS cell viability counter screen (AID 1346977); also: nearly all actives have a fitted effect of over 50% in size
Method in brief: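 PXR-Luc HepG2 cells (2,000/well, 5% charcoal-stripped FBS) preincubated 5 hr, then exposed to compounds 24 hr at 37 C. Viability read in the same wells by CellTiter-Fluor fluorescence, reagent added at 23 hr, 1 hr incubation.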

[13] = Caspase-3/7 induction in HepG2 cells by small molecules, qHTS assay (AID 1346978); also: nearly all actives have a fitted effect of over 15% in size
Method in brief: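 Wild-type HepG2 cells, 2,000/well, settled 5 hr at 37 C and 5% CO2, then compound-treated for 17 hr; caspase-3/7 activity read by luminescent Caspase-Glo 3/7 after 30 min at room temperature.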

[14] = Caspase-3/7 induction in CHO-K1 cells by small molecules, qHTS assay (AID 1346980); also: nearly all actives have a fitted effect of over 15% in size
Method in brief: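 Wild-type CHO-K1 cells exposed to compounds for 17hr at 37 C, 5% CO2. Caspase-3/7 activity then measured by Caspase-Glo 3/7 luminescence after 30min at room temperature.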

[15] = Caspase-3/7 induction in HepG2 cells by small molecules, qHTS cell viability counter screen (AID 1346981); also: series mostly up to about 92 µM; nearly all actives have a fitted effect of over 30% in size
Method in brief: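 Wild-type HepG2 cells, 2,000/well, settled 5 hr at 37 C, 5% CO2 before compound addition. Viability read by CellTiter-Fluor fluorescence, reagent added after 16 hr compound exposure, then 1 hr at 37C, in the same wells as the caspase read.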

[16] = target: Nuclear receptor subfamily 1 group I member 2 (Homo sapiens) (UniProt O75469); assay: Human pregnane X receptor (PXR) small molecule agonists, qHTS assay (AID 1346982); also: nearly all actives have a fitted effect of over 35% in size; also: potency is read from the fitted curve at half-maximal effect
Sequence of Nuclear receptor subfamily 1 group I member 2 (Homo sapiens) (O75469 whole entry, looked up): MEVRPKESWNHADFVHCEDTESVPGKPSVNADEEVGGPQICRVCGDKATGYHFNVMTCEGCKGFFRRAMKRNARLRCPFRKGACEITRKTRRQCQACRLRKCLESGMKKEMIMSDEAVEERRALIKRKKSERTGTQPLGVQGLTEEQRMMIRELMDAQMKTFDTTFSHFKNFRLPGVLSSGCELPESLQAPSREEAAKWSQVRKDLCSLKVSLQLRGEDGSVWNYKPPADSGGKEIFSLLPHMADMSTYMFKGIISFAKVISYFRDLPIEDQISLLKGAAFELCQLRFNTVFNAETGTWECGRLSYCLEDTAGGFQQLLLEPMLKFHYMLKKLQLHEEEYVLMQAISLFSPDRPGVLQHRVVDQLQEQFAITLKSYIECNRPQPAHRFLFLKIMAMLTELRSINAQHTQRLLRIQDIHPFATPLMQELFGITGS
Method in brief: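 PXR-Luc HepG2 reporter cells (CYP3A4-driven luciferase) in 5% charcoal-stripped FBS medium, plated 5 h before compound addition, then treated 24 h at 37C. Luciferase read by ONE-Glo luminescence after 30 min at room temperature.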

[17] = qHTS assay to identify small molecule agonists of the progesterone receptor (PR) signaling pathway - cell viability counter screen (AID 1346799; calls by dose curve; also: nearly all actives have a fitted effect of over 45% in size)
Method in brief: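 Counter screen in the PR-UAS-bla HEK293T wells (2% charcoal-stripped FBS, 16 h compound exposure at 37 C) after the bla read. CellTiter-Glo added, 30 min at room temperature, luminescence read as cell viability.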

[18] = qHTS assay to identify small molecule agonists of the TGF-beta/Smad signaling pathway - cell viability counter screen (AID 1346829); also: top concentration of the series differs between compounds; nearly all actives have a fitted effect of over 45% in size
Method in brief: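 Cytotoxicity counter screen: CellTiter-Glo luminescence (30 min, room temperature) measured in the SBE-bla HEK 293T reporter wells after 5 hr compound treatment at 37 C and the 2 hr substrate step.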

[19] = Caspase-3/7 induction in CHO-K1 cells by small molecules, qHTS cell viability counter screen (AID 1346979); also: nearly all actives have a fitted effect of over 35% in size
Method in brief: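 Wild-type CHO-K1 cells (1,500/well) treated with compound after 5 h plating; after 16 h at 37C, viability read as CellTiter-Fluor fluorescence following 1 h reagent incubation, in the same wells as the caspase read.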

[20] = qHTS assay to identify small molecule antagonists of the progesterone receptor (PR) signaling pathway - cell viability counter screen (AID 1346798); also: series mostly up to about 92 µM; nearly all actives have a fitted effect of over 50% in size
Method in brief: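 PR-UAS-bla HEK293T cells, 3,000/well in 2% charcoal-stripped FBS medium, dosed with compounds plus R5020 agonist and incubated 16 h at 37C. Viability then measured in the same wells by CellTiter-Glo luminescence after 30 min at RT.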
% is scaled to controls: 0 for no effect and ±100 for the full control effect.

CC(=O)Nc1ccc(S(=O)(=O)Nc2cc(C)on2)cc1
inactive: outcome [1] | Potency [2] | outcome [3] | outcome [4] | outcome [5] | Potency [6] | Potency [7] | outcome [8] | outcome [9] | outcome [10] | Potency [11] | outcome [12] | outcome [13] | outcome [14] | outcome [15] | Potency [16]

CCc1ccc(CC)cc1
inactive: outcome [1] | Potency [2] | outcome [3] | outcome [4] | Potency [6] | Potency [7] | Potency [17] | outcome [8] | outcome [18] | outcome [9] | outcome [10] | Potency [11] | outcome [12] | outcome [13] | Potency [19] | outcome [14] | outcome [15] | Potency [16]

N#Cc1cc(NC(=O)C(=O)O)c(Cl)c(NC(=O)C(=O)O)c1
inactive: outcome [1] | Potency [2] | outcome [3] | outcome [4] | Potency [6] | Potency [7] | outcome [20] | Potency [17] | outcome [8] | outcome [18] | outcome [9] | outcome [12] | outcome [13] | Potency [19] | outcome [14] | outcome [15] | Potency [16]

CCCCC(CC)CCC(CC(C)C)OS(=O)(=O)O (configuration not stated)
inactive: outcome [1] | Potency [2] | outcome [3] | outcome [4] | Potency [6] | Potency [7] | outcome [20] | Potency [17] | outcome [8] | outcome [18] | outcome [9] | outcome [12] | outcome [13] | outcome [14] | outcome [15] | Potency [16]

CCCCCCCCCCCCCCCCN(C)C
inactive: activity change, negative = cytotoxicity [1] 6.11% [at 8.39 µM] | activation [2] 0.651% [at 8.39 µM] | cAMP activity change [3] -1.46% [at 8.39 µM] | activity change, negative = inhibition [4] 1.02% [at 8.39 µM] | activity change, negative = cytotoxicity [5] 0.513% [at 8.39 µM] | activity change, negative = cytotoxicity [20] -0.0264% [at 8.39 µM] | activity change, negative = cytotoxicity [17] -6.19% [at 8.39 µM] | viability change, negative = cytotoxic [8] 3.18% [at 6.97 µM] | activation [9] 0.329% [at 6.97 µM] | activity change, negative = cytotoxicity [12] 1.81% [at 8.39 µM] | caspase activation [13] 0.737% [at 8.39 µM] | activity change, negative = cytotoxicity [19] -2.77% [at 8.39 µM] | caspase-3/7 activation [14] -0.483% [at 8.39 µM] | activity change, negative = cytotoxicity [15] -1.8% [at 8.39 µM]

C=COCCCCO
inactive: outcome [1] | Potency [2] | outcome [3] | outcome [4] | Potency [6] | Potency [7] | outcome [20] | Potency [17] | outcome [8] | outcome [18] | outcome [9] | outcome [10] | Potency [11] | outcome [12] | outcome [13] | Potency [19] | outcome [14] | outcome [15]

CCCCS
inactive: outcome [1] | Potency [2] | outcome [3] | outcome [5] | Potency [6] | Potency [7] | outcome [20] | Potency [17] | outcome [8] | outcome [18] | outcome [9] | outcome [10] | Potency [11] | outcome [12] | outcome [13] | outcome [14] | outcome [15] | Potency [16]

CC(C)(C)c1ccc(C(=O)CCCCl)cc1
active: Potency [2] 7.5 µM
inactive: outcome [1] | outcome [4] | outcome [5] | Potency [6] | Potency [7] | outcome [20] | Potency [17] | outcome [8] | outcome [18] | outcome [9] | outcome [10] | Potency [11] | outcome [12] | outcome [13] | Potency [19] | outcome [14] | outcome [15]

NS(=O)(=O)c1cc2c(cc1C(F)(F)F)NCNS2(=O)=O
inactive: outcome [1] | Potency [2] | outcome [3] | outcome [4] | Potency [6] | Potency [7] | outcome [20] | Potency [17] | outcome [8] | outcome [18] | outcome [9] | Potency [11] | outcome [12] | outcome [13] | outcome [14] | outcome [15] | Potency [16]

O=C(O)/C=C(\CC(=O)O)C(=O)O
inactive: outcome [1] | Potency [2] | outcome [3] | outcome [4] | Potency [6] | Potency [7] | outcome [20] | Potency [17] | outcome [8] | outcome [9] | outcome [10] | Potency [11] | outcome [12] | outcome [13] | outcome [14] | outcome [15] | Potency [16]

CCO[Si](CC(C)C)(OCC)OCC
inactive: outcome [1] | Potency [2] | outcome [3] | outcome [4] | Potency [6] | Potency [7] | outcome [8] | outcome [18] | outcome [9] | outcome [10] | Potency [11] | outcome [12] | outcome [13] | Potency [19] | outcome [14] | outcome [15]

COc1ccccc1N1CCN(CC(O)COc2cc(OC)c(OC)c(OC)c2)CC1 (configuration not stated)
inactive: outcome [1] | Potency [2] | outcome [3] | outcome [4] | Potency [6] | Potency [7] | outcome [20] | outcome [8] | outcome [18] | outcome [9] | outcome [10] | Potency [11] | outcome [12] | outcome [13] | Potency [19] | outcome [14] | outcome [15] | Potency [16]

CC(=O)c1ccc2ccc3ccccc3c2c1
inactive: outcome [1] | Potency [2] | outcome [3] | outcome [4] | outcome [5] | Potency [6] | outcome [8] | outcome [9] | outcome [12] | outcome [13] | outcome [14] | outcome [15]
active: Potency [7] 9.63 µM | Potency [16] 60.8 µM

COc1cc(S(N)(=O)=O)cc(C(=O)O)c1OC
inactive: outcome [1] | Potency [2] | outcome [3] | outcome [4] | outcome [5] | outcome [20] | Potency [17] | outcome [8] | outcome [18] | outcome [9] | outcome [10] | outcome [12] | outcome [13] | outcome [14] | outcome [15] | Potency [16]

CCOC(=O)[C@H](CCc1ccccc1)N[C@H]1CS[C@H](c2cccs2)CN(CC(=O)O)C1=O
inactive: outcome [1] | Potency [2] | outcome [3] | outcome [4] | Potency [17] | outcome [8] | outcome [18] | outcome [9] | outcome [12] | outcome [13] | Potency [19] | outcome [14] | outcome [15] | Potency [16]

From PubChem BioAssay (Tox21)
